# In PubChem BioAssay (NCI):
# The panel holds about 79,000 compounds, 15% with a hit somewhere; the sample as a whole holds those more often. A number with no mark means an inactive call. Calls of active or inactive are those of the source. Cut-off read from the data, not from the text of the source: active = growth inhibition above about 70%; inactive = the rest.
# How the values were obtained:
# [1] = NCI Yeast Anticancer Drug Screen. Data for the rad52 strain (AID 147);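 note: 0% = growth of vehicle-treated control cultures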; settings: S. cerevisiae rad52 mutant growth inhibition, hits give high values
# How it was run: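 DNA repair-defective yeast; compound exposure; growth scored against vehicle controls.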
# [2] = NCI Yeast Anticancer Drug Screen. Data for the wt1 strain (AID 149);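 note: 0% = growth of vehicle-treated wt1 cultures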; settings: S. cerevisiae wt1 strain (SPY 50644) growth inhibition, hits give high values
# How it was run: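 Vehicle-normalised growth inhibition; strain wt1; compound exposure.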
# [3] = NCI Yeast Anticancer Drug Screen. Data for the rad50EPP+ strain (AID 151);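 note: 0% = growth of vehicle-treated control cultures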; settings: S. cerevisiae rad50 mutant strain, hits give high values
# How it was run: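 rad50EPP+ yeast treated with test compounds. Readout: growth vs vehicle control.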
# [4] = NCI Yeast Anticancer Drug Screen. Data for the rad50 strain (AID 155);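 note: 0% = growth of vehicle-only cultures of the same strain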; settings: S. cerevisiae rad50 strain growth inhibition, hits give high values
# How it was run: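 A DNA repair-deficient yeast mutant serves as the test organism; compound-induced growth inhibition is calculated against vehicle-treated cells.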
# [5] = NCI Yeast Anticancer Drug Screen. Data for the mec2-1 strain (AID 157); settings: S. cerevisiae mec2-1 strain, hits give high values
# How it was run: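 Growth inhibition is read against vehicle-treated controls after compound exposure of the mec2-1 yeast strain, which is defective in DNA damage repair or cell cycle control.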
# [6] = NCI Yeast Anticancer Drug Screen. Data for the rad14 strain (AID 159);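 note: 0% = growth of vehicle-treated control cultures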; settings: S. cerevisiae rad14 strain growth inhibition, hits give high values
# How it was run: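 Vehicle-treated cultures served as the baseline for growth inhibition of a DNA repair-mutant yeast strain exposed to each compound.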
# [7] = NCI Yeast Anticancer Drug Screen. Data for the sgs1 mgt1 strain (AID 161);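 note: 0% = growth of cultures given vehicle only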; settings: S. cerevisiae sgs1 mgt1 strain, hits give high values
# How it was run: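 Compounds are added to genetically altered yeast, and growth is compared with cultures given vehicle alone to give percent inhibition.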
# [8] = NCI Yeast Anticancer Drug Screen. Data for the CLN2oe strain (AID 163);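 note: 0% = growth of vehicle-only control cultures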; settings: S. cerevisiae CLN2oe strain, hits give high values
# How it was run: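 Compound-treated yeast; growth vs vehicle ctrl = % inhibition. Genetically altered strain (cell-cycle control).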
# [9] = NCI Yeast Anticancer Drug Screen. Data for the cln2 rad14 strain (AID 165);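 note: 0% = growth equal to vehicle treated cultures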; settings: S. cerevisiae cln2 rad14 strain, hits give high values
# How it was run: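 Growth inhibition, relative to vehicle-treated controls, is the read-out. The test organism is a yeast strain with defined genetic alterations, cln2 rad14.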
# [10] = NCI Yeast Anticancer Drug Screen. Data for the bub3 strain (AID 167); settings: S. cerevisiae bub3 mutant strain, hits give high values
# How it was run: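 Inhibition values come from growth of compound-treated mutant yeast normalised to vehicle-treated controls.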
# [11] = NCI Yeast Anticancer Drug Screen. Data for the wt2 strain (AID 169);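 note: 0% = growth of vehicle-treated yeast cultures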; settings: S. cerevisiae wt2 strain growth inhibition, hits give high values
# How it was run: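 Compound exposure of yeast; growth compared with vehicle controls; inhibition reported.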
# [12] = NCI Yeast Anticancer Drug Screen. Data for the mlh1 strain (AID 171);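 note: 0% = growth of vehicle-treated control cultures of the same strain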; settings: S. cerevisiae mlh1 strain growth inhibition, hits give high values
# How it was run: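 Compounds are applied to a genetically altered yeast strain, and its growth is compared with that of vehicle-treated cultures to give percent inhibition.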
# [13] = NCI Yeast Anticancer Drug Screen. Data for the sgs1 strain (AID 173);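 note: 0% = growth of vehicle-only control cultures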; settings: S. cerevisiae sgs1 mutant, hits give high values
# How it was run: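 Compounds applied to genetically altered yeast; growth compared with vehicle-treated cultures to give % inhibition.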
# [14] = NCI Yeast Anticancer Drug Screen. Data for the mlh1 rad18 strain (AID 175); settings: S. cerevisiae mlh1 rad18 strain growth inhibition, hits give high values
# How it was run: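 Cells of a genetically altered yeast strain, deficient in DNA damage repair, were treated with compound. Their growth was then compared with that of vehicle-treated cultures to give inhibition.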
# [15] = NCI Yeast Anticancer Drug Screen. Data for the rad18 strain (AID 177); settings: S. cerevisiae rad18 mutant growth inhibition, hits give high values
# How it was run: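 Compounds are applied to a repair-deficient yeast strain, and growth is compared with that of vehicle-treated cultures to give percent inhibition.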
# [16] = at 5.0 µM (retest, dose inferred, filed as 0.5)
# [17] = at 50.0 µM (retest, dose inferred, filed as 5.0)
compound,measurement,setting,value
N#C/C(=C\c1ccccc1)c1ccccc1F,growth inhibition,[1]; at 1.2 µM,-1%
same,growth inhibition,[1]; at 3.7 µM,-3%
same,growth inhibition,[1]; at 11.0 µM,-2%
same,growth inhibition,[1]; at 33.0 µM,-1%
same,growth inhibition,[1]; at 100.0 µM,3%
same,growth inhibition,[2]; at 1.2 µM,1%
same,growth inhibition,[2]; at 3.7 µM,1%
same,growth inhibition,[2]; at 11.0 µM,2%
same,growth inhibition,[2]; at 33.0 µM,1%
same,growth inhibition,[2]; at 100.0 µM,1%
same,growth inhibition,[3]; at 1.2 µM,2%
same,growth inhibition,[3]; at 3.7 µM,2%
same,growth inhibition,[3]; at 11.0 µM,9%
same,growth inhibition,[3]; at 33.0 µM,16%
same,growth inhibition,[3]; at 100.0 µM,21%
same,growth inhibition,[4]; at 1.2 µM,-4%
same,growth inhibition,[4]; at 3.7 µM,3%
same,growth inhibition,[4]; [16],6%
same,growth inhibition,[4]; at 11.0 µM,-2%
same,growth inhibition,[4]; at 33.0 µM,2%
same,growth inhibition,[4]; [17],89% (active)
same,growth inhibition,[4]; at 50.0 µM,44.1%
same,growth inhibition,[4]; at 100.0 µM,10%
same,growth inhibition,[5]; at 1.2 µM,2%
same,growth inhibition,[5]; at 3.7 µM,0%
same,growth inhibition,[5]; [16],-11%
same,growth inhibition,[5]; at 11.0 µM,4%
same,growth inhibition,[5]; at 33.0 µM,-4%
same,growth inhibition,[5]; [17],69%
same,growth inhibition,[5]; at 50.0 µM,41.7%
same,growth inhibition,[5]; at 100.0 µM,-4%
same,growth inhibition,[6]; at 1.2 µM,-2%
same,growth inhibition,[6]; at 3.7 µM,-1%
same,growth inhibition,[6]; at 11.0 µM,1%
same,growth inhibition,[6]; at 33.0 µM,1%
same,growth inhibition,[6]; at 100.0 µM,5%
same,growth inhibition,[7]; [16],-8%
same,growth inhibition,[7]; [17],90% (active)
same,growth inhibition,[7]; at 50.0 µM,45.9%
same,growth inhibition,[8]; at 1.2 µM,13%
same,growth inhibition,[8]; at 3.7 µM,9%
same,growth inhibition,[8]; at 11.0 µM,11%
same,growth inhibition,[8]; at 33.0 µM,14%
same,growth inhibition,[8]; at 100.0 µM,8%
same,growth inhibition,[9]; [16],-10%
same,growth inhibition,[9]; [17],17%
same,growth inhibition,[9]; at 50.0 µM,6.15%
same,growth inhibition,[10]; at 1.2 µM,-31%
same,growth inhibition,[10]; at 3.7 µM,-21%
same,growth inhibition,[10]; [16],-17%
same,growth inhibition,[10]; at 11.0 µM,-6%
same,growth inhibition,[10]; at 33.0 µM,-10%
same,growth inhibition,[10]; [17],88% (active)
same,growth inhibition,[10]; at 50.0 µM,34.9%
same,growth inhibition,[10]; at 100.0 µM,-7%
same,growth inhibition,[11]; at 1.2 µM,-3%
same,growth inhibition,[11]; at 3.7 µM,-2%
same,growth inhibition,[11]; at 11.0 µM,-1%
same,growth inhibition,[11]; at 33.0 µM,-1%
same,growth inhibition,[11]; at 100.0 µM,4%
same,growth inhibition,[12]; at 1.2 µM,-1%
same,growth inhibition,[12]; at 3.7 µM,2%
same,growth inhibition,[12]; at 11.0 µM,0%
same,growth inhibition,[12]; at 33.0 µM,-6%
same,growth inhibition,[12]; at 100.0 µM,10%
same,growth inhibition,[13]; at 1.2 µM,-1%
same,growth inhibition,[13]; at 3.7 µM,-1%
same,growth inhibition,[13]; at 11.0 µM,1%
same,growth inhibition,[13]; at 33.0 µM,1%
same,growth inhibition,[13]; at 100.0 µM,2%
same,growth inhibition,[14]; [16],22%
same,growth inhibition,[14]; [17],96% (active)
same,growth inhibition,[14]; at 50.0 µM,67%
same,growth inhibition,[15]; at 1.2 µM,-2%
same,growth inhibition,[15]; at 3.7 µM,-5%
same,growth inhibition,[15]; at 11.0 µM,-7%
same,growth inhibition,[15]; at 33.0 µM,-14%
same,growth inhibition,[15]; at 100.0 µM,-15%
CC(=O)OCC1OC(O[C@H]2C=C[C@@H](C(=O)OCc3ccccc3)n3c(=O)n(-c4ccccc4)c(=O)n32)C(OC(C)=O)C(OC(C)=O)C1OC(C)=O (stereo partly drawn),growth inhibition,[1]; at 1.2 µM,22%
same,growth inhibition,[1]; at 3.7 µM,24%
same,growth inhibition,[1]; at 11.0 µM,14%
same,growth inhibition,[1]; at 33.0 µM,63%
same,growth inhibition,[1]; at 100.0 µM,77% (active)
same,growth inhibition,[2]; at 1.2 µM,-11%
same,growth inhibition,[2]; at 3.7 µM,2%
same,growth inhibition,[2]; at 11.0 µM,-3%
same,growth inhibition,[2]; at 33.0 µM,21%
same,growth inhibition,[2]; at 100.0 µM,29%
same,growth inhibition,[3]; at 1.2 µM,-9%
same,growth inhibition,[3]; at 3.7 µM,3%
same,growth inhibition,[3]; at 11.0 µM,2%
same,growth inhibition,[3]; at 33.0 µM,16%
same,growth inhibition,[3]; at 100.0 µM,18%
same,growth inhibition,[4]; at 1.2 µM,-14%
same,growth inhibition,[4]; at 3.7 µM,10%
same,growth inhibition,[4]; [16],39%
same,growth inhibition,[4]; at 11.0 µM,0%
same,growth inhibition,[4]; at 33.0 µM,50%
same,growth inhibition,[4]; [17],72% (active)
same,growth inhibition,[4]; at 50.0 µM,59%
same,growth inhibition,[4]; at 100.0 µM,67%
same,growth inhibition,[5]; at 1.2 µM,2%
same,growth inhibition,[5]; at 3.7 µM,9%
same,growth inhibition,[5]; [16],23%
same,growth inhibition,[5]; at 11.0 µM,-8%
same,growth inhibition,[5]; at 33.0 µM,36%
same,growth inhibition,[5]; [17],71% (active)
same,growth inhibition,[5]; at 50.0 µM,57%
same,growth inhibition,[5]; at 100.0 µM,59%
same,growth inhibition,[6]; at 1.2 µM,-15%
same,growth inhibition,[6]; at 3.7 µM,8%
same,growth inhibition,[6]; at 11.0 µM,-8%
same,growth inhibition,[6]; at 33.0 µM,8%
same,growth inhibition,[6]; at 100.0 µM,20%
same,growth inhibition,[7]; [16],29%
same,growth inhibition,[7]; [17],78% (active)
same,growth inhibition,[7]; at 50.0 µM,71% (active)
same,growth inhibition,[8]; at 1.2 µM,10%
same,growth inhibition,[8]; at 3.7 µM,22%
same,growth inhibition,[8]; at 11.0 µM,24%
same,growth inhibition,[8]; at 33.0 µM,58%
same,growth inhibition,[8]; at 100.0 µM,82% (active)
same,growth inhibition,[9]; [16],13%
same,growth inhibition,[9]; [17],33%
same,growth inhibition,[9]; at 50.0 µM,53.6%
same,growth inhibition,[10]; at 1.2 µM,-30%
same,growth inhibition,[10]; at 3.7 µM,-18%
same,growth inhibition,[10]; [16],28%
same,growth inhibition,[10]; at 11.0 µM,-27%
same,growth inhibition,[10]; at 33.0 µM,24%
same,growth inhibition,[10]; [17],80% (active)
same,growth inhibition,[10]; at 50.0 µM,75.1% (active)
same,growth inhibition,[10]; at 100.0 µM,76% (active)
same,growth inhibition,[11]; at 1.2 µM,-36%
same,growth inhibition,[11]; at 3.7 µM,-18%
same,growth inhibition,[11]; at 11.0 µM,19%
same,growth inhibition,[11]; at 33.0 µM,98% (active)
same,growth inhibition,[11]; at 100.0 µM,97% (active)
